In PubChem BioAssay one finds z-score data, which are given here for 26 molecules.

A number with no mark means an inactive call.

The experiment can be described thus: fission yeast growth modulation, primary screen, strain 972, OD600, 24 h, no modulator (AID 1090).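 Further: basal condition with compound alone and no growth modifier present; test concentration not given here.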 The note with it: S. pombe 972 growth, higher = more signal, called active from +8 up or from −8 down.
For `CC(C)C(O)C1C=CC2C(=O)N(C)C(=O)C2N1Nc1ccccc1` (stereo unspecified), the z-score is -0.163.

Consider `Cc1c(NC(=O)/C(C#N)=C/C=C/c2ccc(N(C)C)cc2)c(=O)n(-c2ccccc2)n1C`, for which the z-score is -0.544.

As to `COc1cc(CO)cc(I)c1O[C@H]1C=C(C(=O)NCCO)C[C@@H](N(Cc2ccc(F)cc2)C(=O)C2CCCO2)[C@@H]1O` (stereo partly specified), the z-score was -0.389.

`O=C1C[C@@](C(=O)NCC(F)(F)F)(c2ccc([N+](=O)[O-])cc2)[C@@H](c2ccc(CO)cc2)N1C1CCCCC1`: the z-score was -0.209.

Take `COC(=O)Cn1c(C(=O)N2CCCC2)cc2c1C[C@H]1CN(C(=O)c3ccccc3)[C@@](Cc3ccc(F)cc3)(C(=O)OC)[C@@H]21`: the z-score was 0.562.

For the molecule `O=C(CS)NCCCCCCNC(=O)[C@H]1C[C@H]2C(=O)N[C@@H](Cc3ccccc3)C(=O)N2[C@H]1c1cccc(OCCO)c1`, the z-score was 0.311.

For `COc1cc2c(cc1OC)CN(C(=O)[C@H]1[C@@H]3C(=O)O[C@@H](c4ccccc4)[C@@H](c4ccccc4)N3[C@@H](c3ccc(OCCO)cc3)[C@]13C(=O)Nc1ccc(C#CC4(O)CCCCCC4)cc13)CC2`, the z-score is 1.28.

On to `O=C1O[C@H](c2ccccc2)[C@H](c2ccccc2)N2[C@H]1[C@@H](C(=O)O)[C@]1(C(=O)Nc3ccccc31)[C@H]2c1ccc(O)cc1`, for which the z-score was 0.278.

With `CC(=O)N1Cc2ccccc2C[C@]2(N=C(c3ccc(OCCCO)cc3)O[C@@H]2c2ccccc2)C1=O`, the z-score is -2.91.

In the case of `Cc1ccc(S[C@]2(C(=O)O)CC(=O)N(Cc3ccccc3Cl)[C@@H]2c2ccc(CO)cc2)cc1`, the z-score was -1.31.

Consider `COc1c(C)cc(-c2cc3c(c(-c4ccccc4)n2)[Si](C(C)C)(C(C)C)OC3)cc1C`, for which the z-score is -0.747.

Regarding `O=C(CCCCCCC(=O)Nc1ccccc1)N/N=C/c1ccccc1`, the z-score is 0.0263.

In the case of `CCOC(=O)C[C@H]1[C@H](OC(=O)Cc2ccc3c(c2)OCO3)[C@@H](NC(=O)C2CCCCC2)c2cc(OCCCO)ccc2N1C(=O)c1ccc2ccccc2n1`, the z-score was -1.46.

For the molecule `O=C(NC1CC1)[C@@H]1c2ccccc2C(=O)N(Cc2ccccc2)[C@H]1c1ccc(CO)cc1`, the z-score was 0.109.

As to `NC(N)=NCc1cn(CCc2c[nH]c3ccccc23)nn1`, the z-score was -0.002.

Consider `COCCCNC(=O)[C@@]1(Sc2ccc(C)cc2)CC(=O)N(Cc2cc(C(F)(F)F)cc(C(F)(F)F)c2)[C@@H]1c1ccc(CO)cc1`, for which the z-score was -1.51.

Regarding `O=C1O[C@@H](c2ccccc2)[C@@H](c2ccccc2)N2[C@@H](c3ccc(O)cc3)[C@]3(C(=O)Nc4ccc(C#CC5=CCCCC5)cc43)[C@@H](C(=O)N3CCN(c4ncccn4)CC3)[C@H]12`, the z-score is 0.487.

With `COCCOC(=O)N1C(=O)[C@@]2(c3cc(C#CC4=CCCCC4)ccc31)[C@H](c1ccccc1OCCO)N1[C@H](c3ccccc3)[C@H](c3ccccc3)OC(=O)[C@H]1[C@@H]2C(=O)N1CCc2cc(OC)c(OC)cc2C1`, the z-score is 0.819.

`CC[C@H]1C2=C3C(CC[C@H]4C(OCc5ccc(F)cc5C(F)(F)F)OC[C@](C)([C@@H]34)N(C(=O)OC(C)(C)C)C2)C2COC(=O)OCC21` (stereo partly specified): the z-score is 1.13.

Take `CO[C@H]1O[C@H](CO)[C@@H](OC(=O)Nc2ccccc2-c2ccccc2)[C@H](OC(=O)Nc2ccc3c(c2)OCO3)[C@@H]1OC(=O)Nc1ccc2c(c1)OCO2`: the z-score was 0.798.

For `COCCCNC(=O)[C@@]1(Sc2ccc(C)cc2)CC(=O)N(C2Cc3ccccc3C2)[C@@H]1c1ccc(CO)cc1I`, the z-score is -1.79.

On to `Cc1ccc(S[C@]2(C(=O)NCc3ccccc3)CC(=O)N(C(C)C)[C@@H]2c2ccc(CO)cc2I)cc1`, for which the z-score is -1.38.

Take `CC(C)C(O)C1C=CC2C(=O)N(C)C(=O)C2N1N(c1ccccc1)c1ccccc1` (stereo unspecified): the z-score is 1.55.

With `O=C1OCC=C[C@H]2OC34C=CCN(Cn5nnc6ccccc65)C(=O)[C@H]3N(CCCCCCO)C(=O)[C@@H]4[C@@H]12` (stereo partly specified), the z-score is -1.19.

For `COC(=O)[C@@]1(Cc2ccccc2)[C@H]2c3cc(C(=O)N4CCCC4)n(Cc4cc(F)cc5c4OCOC5)c3C[C@H]2CN1C(=O)c1ccccc1`, the z-score was 1.17.

As to `O=C(O)[C@H](Cc1ccccc1)n1cc(-c2ccccn2)nn1`, the z-score is 1.25.
